Measured values: PubChem BioAssay (EPA / NIEHS)
Inconclusive results are not listed. Calls of active or inactive are those of the source. How the source made its calls: active means hit-call score of the fitted dose curve at least 0.9, where 1 is the maximum; inconclusive means response in the unintended direction; inactive means score below 0.9.

Legend:
[1] = ATG_XTT_Cytotoxicity: Cytotoxicity Assessment in the Attagene TRANS-FACTORIAL HepG2 Assay (AID 2283584)
Summary of the method: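 HepG2 human liver cells, transiently transfected with multiple GAL4-UAS reporter units, were dosed and read at 24 h by XTT as cell number. Loss of signal was fitted relative to DMSO negative control baseline.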

[2] = TOX21_p53_BLA_p2_viability: Viability Assessment in the Tox21 HCT-116 p53 Agonism Beta-lactamase Assay, Phase 2 (AID 2283591);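 further: compound exposure lasted 16 h at 37 °C; actives lower the ATP signal meaning cytotoxicity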
Summary of the method: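 HCT116 p53-bla cells, 4000/well, dosed after 5 h plating (217-fold dilution of DMSO stocks) and incubated 16 h at 37C. Viability taken as cellular ATP by CellTiter-Glo luminescence after 30 min RT; signal loss marks cytotoxicity.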

[3] = biological target: Cellular tumor antigen p53 (Homo sapiens) (UniProt P04637); experiment: TOX21_p53_BLA_p2_ratio: Tox21 HCT-116 p53 Agonism Beta-lactamase Assay, Ratio, Phase 2 (AID 2283592)
Summary of the method: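 Ratio endpoint: beta-lactamase cleavage of CCF4-AM, blue (460 nm) over green (530 nm). HCT116 reporter line; 16 h treatment, 37C; substrate 2 h RT.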

[4] = TOX21_p53_BLA_p4_viability: Viability Assessment in the Tox21 HCT-116 p53 Agonism Beta-lactamase Assay, Phase 4 (AID 2283597);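 further: hits lower the luminescence signal meaning cytotoxicity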
Summary of the method: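 Cytotoxicity was inferred from loss of CellTiter-Glo luminescence. HCT116 cells had been dosed with compounds after 5 h plating, incubated 16 h at 37C and 5% CO2, and exposed to the CCF4-AM substrate for 2 h.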

[5] = biological target: Cellular tumor antigen p53 (Homo sapiens) (UniProt P04637); experiment: TOX21_p53_BLA_p5_ratio: Tox21 HCT-116 p53 Agonism Beta-lactamase Assay, Ratio, Phase 5 (AID 2283599)
Summary of the method: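 HCT-116 p53-bla cells (4000/well) plated 5 h, dosed with compound (217-fold DMSO dilution) for 16 h at 37 C; CCF4-AM substrate 2 h at room temperature. Activity is the 460/530 nm emission ratio (405 nm excitation), fitted in gain-of-signal direction versus DMSO.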

[6] = TOX21_p53_BLA_p5_viability: Viability Assessment in the Tox21 HCT-116 p53 Agonism Beta-lactamase Assay, Phase 5 (AID 2283600)
Summary of the method: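 Luciferase-coupled ATP quantitation of cells treated for 16 h (37C, 5% CO2) with test chemicals delivered in DMSO via a 217-fold dilution; 4000 cells/well; reagent incubated 30 min at room temperature before luminescence reading.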

[7] = TOX21_p53_BLA_p3_viability: Viability Assessment in the Tox21 HCT-116 p53 Agonism Beta-lactamase Assay, Phase 3 (AID 2283593);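 further: cells exposed to compound for 16 h before reading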
Summary of the method: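 HCT116 cells, 4000/well, dosed 5 h after plating by pin transfer (217-fold dilution from DMSO stock) and incubated 16 h at 37C, 5% CO2. Viability read as ATP luminescence with CellTiter-Glo after 30 min at room temperature.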

[8] = biological target: Cellular tumor antigen p53 (Homo sapiens) (UniProt P04637); experiment: TOX21_p53_BLA_p3_ratio: Tox21 HCT-116 p53 Agonism Beta-lactamase Assay, Ratio, Phase 3 (AID 2283596)
Summary of the method: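 Cells were seeded at 4000/well, rested 5 h at 37C, then dosed with DMSO compound solutions (217-fold dilution) for 16 h. CCF4-AM substrate was loaded for 2 h at room temperature, and the 460/530 nm emission ratio was fitted for gain of signal versus DMSO.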

[9] = biological target: Cellular tumor antigen p53 (Homo sapiens) (UniProt P04637); experiment: TOX21_p53_BLA_p4_ratio: Tox21 HCT-116 p53 Agonism Beta-lactamase Assay, Ratio, Phase 4 (AID 2283601)
Summary of the method: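 HCT-116 p53 beta-lactamase reporter cells (4000/well) preincubated 5 h, then compound (217-fold dilution of DMSO stock) for 16 h at 37C. CCF4-AM substrate added 2 h at room temperature; 460/530 nm emission ratio fitted upward versus DMSO.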

Measured: AC50

Chain of Cellular tumor antigen p53 (Homo sapiens) (P04637 whole entry, looked up): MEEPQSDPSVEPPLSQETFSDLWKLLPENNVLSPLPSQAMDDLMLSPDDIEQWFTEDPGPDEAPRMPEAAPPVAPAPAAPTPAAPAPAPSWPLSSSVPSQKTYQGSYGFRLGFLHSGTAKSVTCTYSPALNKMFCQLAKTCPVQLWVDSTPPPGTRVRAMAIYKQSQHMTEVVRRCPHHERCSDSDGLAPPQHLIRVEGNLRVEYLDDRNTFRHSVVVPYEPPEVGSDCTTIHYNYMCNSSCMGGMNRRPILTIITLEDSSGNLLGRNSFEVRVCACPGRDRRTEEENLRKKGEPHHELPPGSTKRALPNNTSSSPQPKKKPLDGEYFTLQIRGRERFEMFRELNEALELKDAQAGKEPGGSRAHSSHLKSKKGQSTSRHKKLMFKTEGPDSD

CNC(=O)O/N=C/C(C)(C)S(C)(=O)=O
not listed: [7] | [8] | [9]
inactive: all other assays above

Nc1ccc(-c2ccccc2)cc1
not listed: [2]
inactive: all other assays above

CCCCCCCCCCCCCCC(Br)C(=O)O (stereo not given)
active: [7] 41.4 µM | [8] 75.3 µM | [5] 70.6 µM | [6] 70.3 µM
not listed: [3]
inactive: all other assays above

O=C(Cl)OCCOCCOC(=O)Cl
inactive: [1] | [2] | [3] | [8] | [6]

c1csc(-c2ccc(-c3cccs3)s2)c1
active: [3] 50.2 µM | [8] 41.9 µM | [5] 59.3 µM | [9] 46.1 µM
inactive: [1] | [2]

CCOC(=O)CCN(SN(C)C(=O)Oc1cccc2c1OC(C)(C)C2)C(C)C
not listed: [3] | [4] | [7]
inactive: all other assays above

C=C(C)C(=O)OCC(CC)CCCC (stereo not given)
not listed: [1] | [9]
inactive: all other assays above

CC(c1ccc(O)cc1)c1ccc(O)cc1
inactive: [3] | [7] | [8] | [5] | [6]

CCCCCCCCBr
inactive: [1] | [3] | [8] | [5] | [6]

Cc1cccc(N=Nc2ccc(N(C)C)cc2)c1
not listed: [1] | [6]
inactive: all other assays above

COCCl
not listed: [2] | [5] | [7]
inactive: all other assays above

CC(C)C(C)(N)C#N (stereo not given)
inactive: [2] | [3] | [7] | [4] | [5]

C#CCO
inactive: [3] | [9]

CC(C)=CC1C(C(=O)OCc2cccc(Oc3ccccc3)c2)C1(C)C (stereo not given)
inactive: [2] | [7] | [8] | [4] | [6]

O=CCCl
not listed: [2] | [4] | [6]
inactive: all other assays above

O=NN1CCCCCC1
inactive: [2] | [3] | [8] | [9]

C[C@H]1C(=O)O[C@@H]2CCN3CC=C(COC(=O)[C@](C)(O)[C@]1(C)O)[C@H]23
not listed: [2] | [4]
inactive: all other assays above

CCCCS(=O)(=O)Cl
inactive: [1] | [8] | [4] | [6]

O=C(NC(=O)c1c(F)cccc1F)Nc1cc(Cl)c(F)c(Cl)c1F
not listed: [1]
inactive: all other assays above

CC(C)(c1ccccc1)c1cc(-n2nc3ccccc3n2)c(O)c(C(C)(C)c2ccccc2)c1
inactive: [2] | [3] | [4] | [5] | [9]
